Unmarked numbers belong to inactive results. Calls of active or inactive are those of the source.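 The calls were made as follows: active = normalized viability below 100% at a tested concentration; inactive = the rest.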

The first assay in a line: drug combination growth inhibition, ovarian cancer – cell-based, oncology-focused library, rucaparib conditional, profiling panel (AID 1508598). The following applies: patient-derived ovarian cancer cells, CellTiter-Glo viability, 144 h; at 0.000305 µM; OCI-C5x cells; with rucaparib 10 µM; hits give low values; 100% = cells with rucaparib alone.
Turning to `N[C@@H]1CCCN(c2c(/C=C3\SC(=O)NC3=O)cccc2-c2ccccc2)C1`, the viability is 108%.

For `C[C@@H]1C[C@H]2[C@@H]3CCC4=CC(=O)C=C[C@]4(C)[C@]3(F)[C@H](O)C[C@]2(C)[C@]1(O)C(=O)CO`, the viability is 111%.

`Cc1cc2c(C(=O)NC[C@H](C)c3ccccc3)c(O)c(O)cc2c(O)c1-c1c(C)cc2c(C(=O)NC[C@H](C)c3ccccc3)c(O)c(O)cc2c1O`: the viability is 120%.

As to `Nc1nc(F)nc2c1ncn2[C@H]1O[C@H](CO)[C@@H](O)[C@@H]1O`, the viability was 101%.

Consider `COc1cccc2c1C(=O)c1c(O)c3c(c(O)c1C2=O)C[C@@](O)(C(=O)CO)C[C@H]3O[C@H]1C[C@H](N)[C@@H](O)[C@H](C)O1`, for which the viability is 101%.

Take `C=C1/C(=C/C=C2\CCC[C@@]3(C)[C@H]2CC[C@H]3[C@H](C)/C=C/[C@@H](C)C(C)C)C[C@H](O)C[C@@H]1O`: the viability is 99.9% (active).

Turning to `CO[C@H]1C[C@H]2CC[C@@H](C)[C@@](O)(O2)C(=O)C(=O)N2CCCC[C@H]2C(=O)O[C@H]([C@H](C)C[C@@H]2CC[C@H](OP(C)(C)=O)[C@H](OC)C2)CC(=O)[C@H](C)/C=C(\C)[C@@H](O)[C@@H](OC)C(=O)[C@H](C)C[C@H](C)/C=C/C=C/C=C/1C`, the viability is 115%.

Regarding `C=CCNC1=C2C[C@@H](C)C[C@H](OC)[C@H](O)[C@@H](C)/C=C(\C)[C@H](OC(N)=O)[C@@H](OC)/C=C\C=C(\C)C(=O)NC(=CC1=O)C2=O`, the viability is 110%.

On to `CC[C@]1(O)C[C@@H]2CN(CCc3c([nH]c4ccccc34)[C@@](C(=O)OC)(c3cc4c(cc3OC)N(C=O)[C@@H]3C45CCN4CC=C[C@](CC)([C@H]45)[C@H](OC(C)=O)[C@]3(O)C(=O)OC)C2)C1` (stereo partly specified), for which the viability was 113%.

As for `COc1cccc2c1C(=O)c1c(O)c3c(c(O)c1C2=O)C[C@@](O)(C(C)=O)C[C@H]3O[C@H]1C[C@H](N)[C@H](O)[C@H](C)O1`, the viability was 118%.

Consider `CCOc1ccc(Cc2cc([C@@H]3O[C@H](CO)[C@@H](O)[C@H](O)[C@@H]3O)ccc2Cl)cc1`, for which the viability was 111%.

In the case of `CC(=O)[C@]1(O)Cc2c(O)c3c(c(O)c2[C@H](O[C@H]2C[C@H](N)[C@H](O)[C@H](C)O2)C1)C(=O)c1ccccc1C3=O`, the viability is 107%.

Consider `CCC1=CC2CN(C1)Cc1c([nH]c3ccccc13)[C@@](C(=O)OC)(c1cc3c(cc1OC)N(C)[C@H]1[C@@](O)(C(=O)OC)[C@H](OC(C)=O)[C@]4(CC)C=CCN5CC[C@@]31[C@H]54)C2` (stereo partly specified), for which the viability was 110%.

On to `CC(=O)O[C@H]1C(=O)[C@@]2(C)C([C@H](OC(=O)c3ccccc3)[C@]3(O)C[C@H](OC(=O)[C@H](O)[C@@H](NC(=O)c4ccccc4)c4ccccc4)C(C)=C1C3(C)C)[C@]1(OC(C)=O)CO[C@@H]1C[C@H]2O` (stereo partly specified), for which the viability was 112%.

Take `CO[C@H]1C[C@H]2CC[C@@H](C)[C@@](O)(O2)C(=O)C(=O)N2CCCC[C@H]2C(=O)O[C@H]([C@H](C)C[C@@H]2CC[C@H](OC(=O)C(C)(CO)CO)[C@H](OC)C2)CC(=O)[C@H](C)/C=C(\C)[C@@H](O)[C@@H](OC)C(=O)[C@H](C)C[C@H](C)/C=C/C=C/C=C/1C`: the viability was 93.5% (active).

Regarding `CO[C@H]1/C=C\C=C(\C)C(=O)NC2=CC(=O)C(NCCN(C)C)=C(C[C@@H](C)C[C@H](OC)[C@H](O)[C@@H](C)/C=C(\C)[C@@H]1OC(N)=O)C2=O`, the viability is 108%.

Consider `CC(C)(C(=O)NCC(F)(F)C(F)(F)F)C(=O)N[C@H]1C(=O)Nc2ccccc2-c2ccccc21`, for which the viability was 111%.

For the compound `CC1(C)O[C@@H]2C[C@H]3[C@@H]4CCC5=CC(=O)C=C[C@]5(C)[C@]4(F)[C@H](O)C[C@]3(C)[C@@]2(C(=O)CO)O1`, the viability is 108%.

The assay is the same for the next values; noted with them: patient-derived ovarian cancer cells, CellTiter-Glo viability, 144 h; at 0.000305 µM; OCI-C5x cells; without rucaparib; hits give low values.
For the compound `N[C@@H]1CCCN(c2c(/C=C3\SC(=O)NC3=O)cccc2-c2ccccc2)C1`, the viability is 122%.

Turning to `C[C@@H]1C[C@H]2[C@@H]3CCC4=CC(=O)C=C[C@]4(C)[C@]3(F)[C@H](O)C[C@]2(C)[C@]1(O)C(=O)CO`, the viability is 118%.

As for `Cc1cc2c(C(=O)NC[C@H](C)c3ccccc3)c(O)c(O)cc2c(O)c1-c1c(C)cc2c(C(=O)NC[C@H](C)c3ccccc3)c(O)c(O)cc2c1O`, the viability is 108%.

As to `Nc1nc(F)nc2c1ncn2[C@H]1O[C@H](CO)[C@@H](O)[C@@H]1O`, the viability was 120%.

Take `COc1cccc2c1C(=O)c1c(O)c3c(c(O)c1C2=O)C[C@@](O)(C(=O)CO)C[C@H]3O[C@H]1C[C@H](N)[C@@H](O)[C@H](C)O1`: the viability was 108%.

Regarding `C=C1/C(=C/C=C2\CCC[C@@]3(C)[C@H]2CC[C@H]3[C@H](C)/C=C/[C@@H](C)C(C)C)C[C@H](O)C[C@@H]1O`, the viability was 95% (active).

With `CO[C@H]1C[C@H]2CC[C@@H](C)[C@@](O)(O2)C(=O)C(=O)N2CCCC[C@H]2C(=O)O[C@H]([C@H](C)C[C@@H]2CC[C@H](OP(C)(C)=O)[C@H](OC)C2)CC(=O)[C@H](C)/C=C(\C)[C@@H](O)[C@@H](OC)C(=O)[C@H](C)C[C@H](C)/C=C/C=C/C=C/1C`, the viability was 103%.

For the compound `C=CCNC1=C2C[C@@H](C)C[C@H](OC)[C@H](O)[C@@H](C)/C=C(\C)[C@H](OC(N)=O)[C@@H](OC)/C=C\C=C(\C)C(=O)NC(=CC1=O)C2=O`, the viability was 101%.

On to `CC[C@]1(O)C[C@@H]2CN(CCc3c([nH]c4ccccc34)[C@@](C(=O)OC)(c3cc4c(cc3OC)N(C=O)[C@@H]3C45CCN4CC=C[C@](CC)([C@H]45)[C@H](OC(C)=O)[C@]3(O)C(=O)OC)C2)C1` (stereo partly specified), for which the viability was 99.3% (active).

For `COc1cccc2c1C(=O)c1c(O)c3c(c(O)c1C2=O)C[C@@](O)(C(C)=O)C[C@H]3O[C@H]1C[C@H](N)[C@H](O)[C@H](C)O1`, the viability was 110%.

As for `CCOc1ccc(Cc2cc([C@@H]3O[C@H](CO)[C@@H](O)[C@H](O)[C@@H]3O)ccc2Cl)cc1`, the viability was 102%.

Turning to `CC(=O)[C@]1(O)Cc2c(O)c3c(c(O)c2[C@H](O[C@H]2C[C@H](N)[C@H](O)[C@H](C)O2)C1)C(=O)c1ccccc1C3=O`, the viability is 103%.

As to `CCC1=CC2CN(C1)Cc1c([nH]c3ccccc13)[C@@](C(=O)OC)(c1cc3c(cc1OC)N(C)[C@H]1[C@@](O)(C(=O)OC)[C@H](OC(C)=O)[C@]4(CC)C=CCN5CC[C@@]31[C@H]54)C2` (stereo partly specified), the viability was 106%.

Regarding `CC(=O)O[C@H]1C(=O)[C@@]2(C)C([C@H](OC(=O)c3ccccc3)[C@]3(O)C[C@H](OC(=O)[C@H](O)[C@@H](NC(=O)c4ccccc4)c4ccccc4)C(C)=C1C3(C)C)[C@]1(OC(C)=O)CO[C@@H]1C[C@H]2O` (stereo partly specified), the viability was 129%.

For the compound `CO[C@H]1C[C@H]2CC[C@@H](C)[C@@](O)(O2)C(=O)C(=O)N2CCCC[C@H]2C(=O)O[C@H]([C@H](C)C[C@@H]2CC[C@H](OC(=O)C(C)(CO)CO)[C@H](OC)C2)CC(=O)[C@H](C)/C=C(\C)[C@@H](O)[C@@H](OC)C(=O)[C@H](C)C[C@H](C)/C=C/C=C/C=C/1C`, the viability was 93.2% (active).

As to `CO[C@H]1/C=C\C=C(\C)C(=O)NC2=CC(=O)C(NCCN(C)C)=C(C[C@@H](C)C[C@H](OC)[C@H](O)[C@@H](C)/C=C(\C)[C@@H]1OC(N)=O)C2=O`, the viability was 108%.

For `CC(C)(C(=O)NCC(F)(F)C(F)(F)F)C(=O)N[C@H]1C(=O)Nc2ccccc2-c2ccccc21`, the viability is 114%.

As for `CC1(C)O[C@@H]2C[C@H]3[C@@H]4CCC5=CC(=O)C=C[C@]5(C)[C@]4(F)[C@H](O)C[C@]3(C)[C@@]2(C(=O)CO)O1`, the viability is 124%.

The viability is a read-out of living cells in per cent, often relative to untreated cells.

For the origin of these results see PubChem BioAssay.
